# Sampled rows, rich in hits. Any-hit rate of the full collection: about 1.6%.
# PKA-R1A act: activators of PKA-R1A complex. actives 0.083% (n = 340,000). activation, % at 11.4 µM. PKA-R1A dissociation, Cy5-IP20 fluorescence polarization; scaled: DMSO 0%, 113 µM cGMP 100%. AID 504707;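 active means percent activation above the mean of all tested compounds plus 3 SD, cut at about 19% in these data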;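 further: higher means more PKAc released from R1A so a rise in polarization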
# CendR NRP1 mod: modulators of CendR peptide binding to human neuropilin-1; O14786; FAM-RPARPAR peptide binding to NRP-1, fluorescence polarization; inhibition, % at 25 µM; actives 0.85% (n = 360,000); AID 602438;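 active means inhibition or corrected inhibition above about 18%, plus a signal ratio from 0.5 to 1.5, limit read from the data, passing the limit was not always enough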
# ATG4B inh: ATG4B (human) cysteine protease inhibition. Q9Y4P1. ATG4B cleavage of LC3-PLA2, NBD-HPC fluorescence, 1 h. inhibition, % at 8.33 µM. actives 0.51% (n = 340,000); in the data active means inhibition above about 40%
# VLA-4 inh: inhibition in a human VLA-4 binding assay. P13612. VLA-4 expressing cells, ligand binding flow cytometry. inhibition, % (about 7 µM as worked out from the volumes in the protocol). actives 0.2% (n = 330,000). AID 2557
# PKA-R2B activ: activates the human PKA-R2B holoenzyme complex; PKA-R2B holoenzyme dissociation, Cy5-IP20 fluorescence polarization; R2B truncated from residue 108, S112A mutant; 0% DMSO only, 100% 113 µM cGMP; activation, % at 11.4 µM; actives 0.079% (n = 340,000); AID 504700;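 active means activation above a cutoff set at the mean over all compounds plus 3 SD, cut at about 18% in these data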;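 further: higher means more holoenzyme dissociation and a rise in polarization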
# Target sequence (P31323 whole entry, looked up, other chains not shown, the tested form may be a part): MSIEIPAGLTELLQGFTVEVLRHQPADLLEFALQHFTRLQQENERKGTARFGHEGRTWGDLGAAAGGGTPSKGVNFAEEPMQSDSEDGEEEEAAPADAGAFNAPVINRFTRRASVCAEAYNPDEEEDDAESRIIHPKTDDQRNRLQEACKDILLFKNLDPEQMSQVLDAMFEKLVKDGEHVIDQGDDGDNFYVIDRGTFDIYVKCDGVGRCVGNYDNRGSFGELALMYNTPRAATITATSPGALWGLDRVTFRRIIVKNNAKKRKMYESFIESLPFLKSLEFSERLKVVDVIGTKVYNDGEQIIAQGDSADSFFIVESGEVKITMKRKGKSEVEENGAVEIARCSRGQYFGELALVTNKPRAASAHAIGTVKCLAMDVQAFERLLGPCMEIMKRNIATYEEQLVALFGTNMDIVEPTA
# ATG4B conf: ATG4B (human) inhibition, single-dose confirmed | inhibition, % at 8.33 µM | actives 92% (n = 320) | ATG4B protease fluorescent substrate cleavage assay | AID 504757 | shares compounds with ATG4B inh; in the data active means inhibition above about 39%
# PLA2 counter: inhibits human PLA2, flagging false ATG4B inhibitors; shares compounds with ATG4B inh; purified PLA2, NBD-C6-HPC fluorescence, 45 min; inhibition, % at 8.33 µM; actives 66% (n = 1,600)
# Target sequence (P04054 whole entry, looked up): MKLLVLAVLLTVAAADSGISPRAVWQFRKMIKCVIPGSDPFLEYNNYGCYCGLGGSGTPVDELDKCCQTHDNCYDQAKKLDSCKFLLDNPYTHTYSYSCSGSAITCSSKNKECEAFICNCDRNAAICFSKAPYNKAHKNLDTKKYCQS
# Starred values were filed as active, the others as inactive; . = no result given. Unless noted, no stated cut-off is given here; in the data, active means inhibition above about 50%; inactive means the rest.
SMILES,PKA-R1A act,CendR NRP1 mod,ATG4B inh,VLA-4 inh,PKA-R2B activ,PLA2 counter,others
C/C(=N\Nc1ccc(Cl)cc1)c1c(O)cc(C)oc1=O,.,1.2,14.2,12.1,.,.,
NC(=O)NC[C@@H]1CC[C@@H](Cc2ccc(-c3ccccc3)cc2)O1,1.8,-12.7,79.8*,.,-1.5,81.1*,
Nc1nn(-c2ccccc2)c(N)c1N=Nc1ccccc1,-4.0,1.9,44.7*,0.9,6.4,41.8,ATG4B conf=64.2*
Nc1nonc1C(=O)NCCN=Cc1cc(Cc2ccccc2)cc(Br)c1O,-0.4,-60.3,85.6*,0.8,-7.0,71.6*,
Cc1ccc(-c2csc(C(O)c3ccccc3)n2)cc1C (stereo not drawn),.,-5.4,.,.,.,.,
COc1ccc(Br)cc1/C=C(\C(=O)O)c1ccc(S(=O)(=O)N2CCCCC2)s1,4.7,-22.3,84.4*,9.8,2.7,87.1*,
O=C(O)CN1C(=O)/C(=C\c2cc(Br)ccc2OCc2ccccc2F)SC1=S,-6.0,-88.1,55.8*,-1.3,-2.6,51.4*,
CCC(CO)n1c(SCc2cc([N+](=O)[O-])cc3c2OCOC3)nc2ccccc2c1=O (stereo not drawn),1.1,1.4,43.1*,10.2,-3.2,54.9*,
Cc1nc2nc(C)c(NS(=O)(=O)c3ccc(Cl)s3)c(=O)n2[nH]1,3.7,-2.2,3.8,6.7,-1.9,.,
N#CCOC(=O)[C@H](Cc1c[nH]c2ccccc12)NS(=O)(=O)c1ccc(Cl)cc1,-5.3,2.3,57.0*,-13.6,-8.2,67.1*,
COc1ccc(S(=O)(=O)NC(=O)C2(C)CCN2C(=O)c2c(C)noc2C)cc1 (stereo not drawn),.,6.4,.,.,.,.,
Cc1cccc(C)c1OCc1cc(C(=O)N2CCCCCCC2)no1,7.3,1.2,40.1*,-10.1,-0.9,50.0*,
Cc1cc([N+](=O)[O-])nn1CCCC(=O)Nc1cc(Oc2ccccc2)cc([N+](=O)[O-])c1,-3.9,3.0,54.5*,6.5,-0.7,58.1*,
COc1ccc(/C=C2\SC(=S)N(CCCC(=O)NNC(=O)c3ccccc3O)C2=O)cc1,-12.5,-0.1,49.1*,-2.1,2.8,-5.5,
Cc1ccccc1NC(=O)c1cc([N+](=O)[O-])ccc1NCCN1C(=O)CCC1=O,4.9,-0.4,11.1,7.8,-0.4,.,
CCOc1ccc(NC(N)=O)cc1,4.2,11.3,-5.9,10.5,0.6,.,
CCOC(=O)c1sc(NC(=O)CCCn2nc([N+](=O)[O-])c(Cl)c2C)c(C(=O)OCC)c1C,2.8,11.8,57.0*,14.7,-5.7,52.0*,
Nc1nc(SCc2nnc(SCC(=O)O)n2-c2ccccc2)nc2sc3c(c12)CCCC3,-0.8,-9.9,46.1*,8.9,3.7,63.0*,
COc1ccc(OC)c(N(CC(=O)NC2CCCC2)S(=O)(=O)c2ccc(OC)c(OC)c2)c1,-2.5,0.0,1.5,-2.0,4.3,.,
CC(NC(=O)c1c(O)c2ccccc2[nH]c1=O)c1ccccc1 (stereo not drawn),5.4,19.0,-1.9,10.5,0.6,.,
COc1c(C)cc(C(O)c2ncc(-c3ccccc3)[nH]2)cc1C (stereo not drawn),.,3.2,.,.,.,.,
Cc1c(C(=O)O)sc(S(=O)(=O)N2CCN(C(=O)Cc3ccc(F)cc3)CC2)c1C(=O)O,-9.9,-10.6,0.3,11.4,-4.6,.,
CC(=O)NCc1ccc(S(=O)(=O)N2CCN(S(=O)(=O)c3ccc4ccccc4c3)CC2)cc1,8.1,-14.3,-2.7,.,8.5,.,
CCCOC(=O)c1c(NC(=O)CCCn2nc([N+](=O)[O-])cc2C)sc(C(=O)OC)c1C,-10.0,2.5,33.4,13.0,-0.3,.,
CCCCn1c2ccccc2c2cc(CC(N)=O)ccc21,-6.8,14.1,62.1*,15.0,-8.3,73.8*,
SMILES,PKA-R1A act,CendR NRP1 mod,ATG4B inh,VLA-4 inh,PKA-R2B activ,PLA2 counter,others
N=C1S/C(=C\c2ccc(-c3cccc(Cl)c3)o2)C(=O)N1c1nccs1,0.7,-47.6,11.5,20.2,0.9,.,
Cc1ccc2[nH]c(=O)c(CN(Cc3cccs3)Cc3nnnn3Cc3ccccc3)cc2c1,0.5,0.1,51.5*,5.1,-19.9,65.5*,
Cc1c(NC(=O)c2ccccc2NC(=O)COc2ccccc2)cccc1C(=O)O,-10.2,5.7,40.1*,-2.5,5.5,-14.1,
Cc1nn(Cc2c(F)c(F)c(F)c(F)c2F)c(C)c1NC(=O)c1ccc(COc2ccccc2Cl)o1,7.6,-1.1,67.5*,-3.1,-3.5,79.0*,
Cc1cccc(Cc2cnc(NC(=O)c3ccc(C)o3)s2)c1,-5.0,-6.0,47.2*,8.6,-19.6,62.8*,
O=C(O)/C=C/c1ccccc1Oc1ccc(Cl)cc1Cl,-4.5,-5.0,41.4*,4.8,6.2,10.7,ATG4B conf=68.3*
COc1ccc(C(=O)NC2CCN(CC(=O)NC3CCCCC3)CC2)cc1,10.5,3.6,-2.0,2.3,-8.0,.,
CCC(=O)NC(=S)Nc1cccc(Cl)c1N1CCCCC1,-3.6,4.9,41.9*,-1.3,-3.6,39.1,ATG4B conf=60.5*
Cc1ccccc1C(=O)NNC(=O)CCCCC(=O)NNC(=O)c1ccccc1C,3.5,2.0,-2.9,4.3,-9.0,.,
CCCOC(=O)c1c(NC(=O)CCCn2nc([N+](=O)[O-])c(Cl)c2C)sc(C(=O)OC)c1C,4.2,-7.6,62.1*,-19.2,2.9,57.2*,
COc1ccc(OC)c(NC(=O)c2nnn(Cc3ccccc3C)c2N)c1,-8.2,-11.2,60.3*,3.4,-19.8,64.1*,
Cc1sc2nc(C3CCCCC3)nc(SCC(=O)N3CC(=O)Nc4ccccc43)c2c1C,1.5,-3.5,94.3*,-4.5,-18.3,34.8,ATG4B conf=25.7*

# Source: PubChem (several laboratories)
